Binding signal data for 1 sequence are collected here from article PMC7862700, “An all-to-all approach to the identification of sequence-specific readers for epigenetic DNA modifications on cytosine”.

Common to all, as to test: DAPPL (digital affinity profiling via proximity ligation, sequencing); 10 mM Tris-HCl pH 7.5, 50 mM NaCl, 1 mM DTT, 4% glycerol, room temperature, 30 min; GST-TFs on glutathione beads, 16-mer random dsDNA library, 0.1% formaldehyde crosslink after washing; high values mean tight binding
In one test the target is T1, FEV (Homo sapiens, UniProt Q99581 1-238).
T1 sequence: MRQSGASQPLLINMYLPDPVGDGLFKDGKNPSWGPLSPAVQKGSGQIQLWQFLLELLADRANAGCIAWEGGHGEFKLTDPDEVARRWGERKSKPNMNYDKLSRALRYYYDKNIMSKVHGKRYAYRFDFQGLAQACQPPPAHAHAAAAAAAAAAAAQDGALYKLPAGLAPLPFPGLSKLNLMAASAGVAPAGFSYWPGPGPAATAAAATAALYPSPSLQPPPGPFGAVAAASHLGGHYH
The conditions noted are these: protein: recombinant; tags: N-terminal GST; dsDNA, one strand shown. Summed up:
(§1)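 Each value of binding signal is a hexamer's read frequency for a factor divided by the same hexamer's frequency in the tag-only sample. Barcoded, bead-captured GST fusions of human transcription factors made in yeast were pooled with that sample and incubated with 200 nmole of a random double-stranded 16-mer DNA library in Tris/NaCl/DTT/glycerol buffer at room temperature for 30 min. Washing, 0.1% formaldehyde crosslinking, proximity ligation, PCR and Illumina NextSeq500 sequencing followed.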

In a further test the target is ETV5 (Homo sapiens, UniProt P41161 1-510). The following applies: protein: recombinant; tags: N-terminal GST; dsDNA, one strand shown. Summed up: as §1
The next test deals with HSF1 (Homo sapiens, UniProt Q00613 1-529). The following applies: protein: recombinant; tags: N-terminal GST; chain copies: 3; dsDNA, one strand shown. A digest of the protocol:
as §1

Another test has as its target T2, SPIC (Homo sapiens, UniProt Q8N5J4 1-248).
T2 sequence: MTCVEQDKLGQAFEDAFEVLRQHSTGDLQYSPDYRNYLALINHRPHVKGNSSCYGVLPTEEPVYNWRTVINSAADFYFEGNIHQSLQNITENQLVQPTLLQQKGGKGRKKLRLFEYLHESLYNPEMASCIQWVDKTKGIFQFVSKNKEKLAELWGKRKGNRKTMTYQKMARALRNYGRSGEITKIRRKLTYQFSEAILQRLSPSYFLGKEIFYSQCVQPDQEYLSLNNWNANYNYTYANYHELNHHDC
The following applies: protein: recombinant; tags: N-terminal GST; dsDNA, one strand shown. A digest of the protocol: as §1

The next test concerns the target ELF4 (Homo sapiens, UniProt Q99607 1-663). The following applies: protein: recombinant; tags: N-terminal GST; dsDNA, one strand shown. Summed up: as §1
For another test, the target named is T3, ELK4 (Homo sapiens, UniProt P28324-2 1-405).
T3 sequence: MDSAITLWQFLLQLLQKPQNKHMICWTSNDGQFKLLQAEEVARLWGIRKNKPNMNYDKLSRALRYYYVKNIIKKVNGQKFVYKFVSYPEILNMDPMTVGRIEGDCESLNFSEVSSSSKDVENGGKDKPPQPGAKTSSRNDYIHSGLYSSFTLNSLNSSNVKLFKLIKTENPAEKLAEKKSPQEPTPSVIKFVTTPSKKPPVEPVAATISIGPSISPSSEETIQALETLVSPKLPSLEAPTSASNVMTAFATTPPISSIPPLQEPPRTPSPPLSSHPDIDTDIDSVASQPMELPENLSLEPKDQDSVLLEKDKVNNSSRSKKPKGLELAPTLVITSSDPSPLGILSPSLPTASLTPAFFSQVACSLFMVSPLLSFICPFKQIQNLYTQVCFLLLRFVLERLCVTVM
The following applies: protein: recombinant; tags: N-terminal GST; dsDNA, one strand shown. Summed up:
as §1

The next test has as its target T4, ETV2 (Homo sapiens, UniProt O00321 1-342).
T4 sequence: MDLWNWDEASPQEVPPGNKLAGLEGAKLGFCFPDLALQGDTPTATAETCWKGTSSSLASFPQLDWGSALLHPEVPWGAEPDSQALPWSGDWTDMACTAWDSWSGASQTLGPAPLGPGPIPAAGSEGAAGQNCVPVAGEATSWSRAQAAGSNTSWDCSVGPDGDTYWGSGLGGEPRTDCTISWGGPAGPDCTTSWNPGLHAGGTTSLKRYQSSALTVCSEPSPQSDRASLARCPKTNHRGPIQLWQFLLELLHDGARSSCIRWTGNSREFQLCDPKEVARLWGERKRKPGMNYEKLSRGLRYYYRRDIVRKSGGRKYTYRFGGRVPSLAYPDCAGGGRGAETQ
The conditions noted are these: protein: recombinant; tags: N-terminal GST; dsDNA, one strand shown. Summed up: as §1

For a further test, the target named is T5, ELF3 (Homo sapiens, UniProt P78545 1-371).
T5 sequence: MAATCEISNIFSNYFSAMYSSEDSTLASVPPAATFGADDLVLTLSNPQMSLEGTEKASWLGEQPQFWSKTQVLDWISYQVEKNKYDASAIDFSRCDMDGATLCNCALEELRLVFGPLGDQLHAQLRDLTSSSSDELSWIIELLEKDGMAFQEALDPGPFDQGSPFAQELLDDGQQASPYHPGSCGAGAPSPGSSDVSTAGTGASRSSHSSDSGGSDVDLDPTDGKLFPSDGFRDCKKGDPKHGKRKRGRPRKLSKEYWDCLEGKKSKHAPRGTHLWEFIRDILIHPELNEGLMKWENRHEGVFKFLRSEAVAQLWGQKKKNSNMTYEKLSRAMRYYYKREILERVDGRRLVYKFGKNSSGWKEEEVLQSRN
The conditions noted are these: protein: recombinant; tags: N-terminal GST; dsDNA, one strand shown. A digest of the protocol:
as §1

The target of another test is CRX (Homo sapiens, UniProt O43186 1-299). The following applies: protein: recombinant; tags: N-terminal GST; dsDNA, one strand shown. Summed up:
as §1

The target in the next test is ETV1 (Homo sapiens, UniProt P50549 1-477). The following applies: protein: recombinant; tags: N-terminal GST; dsDNA, one strand shown. Summed up:
as §1

The next test deals with T6, ERF (Homo sapiens, UniProt P50548 1-548).
T6 sequence: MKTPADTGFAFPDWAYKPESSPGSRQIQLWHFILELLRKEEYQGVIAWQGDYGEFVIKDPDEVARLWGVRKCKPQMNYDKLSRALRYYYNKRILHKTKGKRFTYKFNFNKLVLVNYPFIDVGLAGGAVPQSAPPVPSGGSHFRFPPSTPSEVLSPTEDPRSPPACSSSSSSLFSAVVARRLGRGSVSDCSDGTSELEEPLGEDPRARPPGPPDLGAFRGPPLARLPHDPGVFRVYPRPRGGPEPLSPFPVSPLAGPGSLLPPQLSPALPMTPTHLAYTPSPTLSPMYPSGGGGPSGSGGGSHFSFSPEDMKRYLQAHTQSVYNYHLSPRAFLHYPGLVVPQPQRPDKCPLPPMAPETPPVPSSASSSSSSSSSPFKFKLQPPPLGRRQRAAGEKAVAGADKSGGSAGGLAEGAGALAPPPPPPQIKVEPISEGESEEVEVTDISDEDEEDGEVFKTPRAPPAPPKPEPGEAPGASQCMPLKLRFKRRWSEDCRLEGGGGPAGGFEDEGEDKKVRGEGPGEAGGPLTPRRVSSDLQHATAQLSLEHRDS
The conditions noted are these: protein: recombinant; tags: N-terminal GST; dsDNA, one strand shown. Summed up:
as §1

The target in a further test is T7, ETV3L (Homo sapiens, UniProt Q6ZN32 1-361).
T7 sequence: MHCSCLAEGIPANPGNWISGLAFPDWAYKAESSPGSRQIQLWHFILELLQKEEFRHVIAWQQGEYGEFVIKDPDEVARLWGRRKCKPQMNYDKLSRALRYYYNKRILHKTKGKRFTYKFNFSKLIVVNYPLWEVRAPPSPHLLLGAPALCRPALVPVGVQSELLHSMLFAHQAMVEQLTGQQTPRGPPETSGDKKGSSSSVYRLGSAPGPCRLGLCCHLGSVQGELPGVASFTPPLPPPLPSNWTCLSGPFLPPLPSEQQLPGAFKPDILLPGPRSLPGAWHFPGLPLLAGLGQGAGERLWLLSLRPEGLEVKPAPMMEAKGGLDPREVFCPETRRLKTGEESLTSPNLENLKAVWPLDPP
The following applies: protein: recombinant; tags: N-terminal GST; dsDNA, one strand shown. A digest of the protocol: as §1

The next test addresses T8, ETS2 (Homo sapiens, UniProt P15036 1-469).
T8 sequence: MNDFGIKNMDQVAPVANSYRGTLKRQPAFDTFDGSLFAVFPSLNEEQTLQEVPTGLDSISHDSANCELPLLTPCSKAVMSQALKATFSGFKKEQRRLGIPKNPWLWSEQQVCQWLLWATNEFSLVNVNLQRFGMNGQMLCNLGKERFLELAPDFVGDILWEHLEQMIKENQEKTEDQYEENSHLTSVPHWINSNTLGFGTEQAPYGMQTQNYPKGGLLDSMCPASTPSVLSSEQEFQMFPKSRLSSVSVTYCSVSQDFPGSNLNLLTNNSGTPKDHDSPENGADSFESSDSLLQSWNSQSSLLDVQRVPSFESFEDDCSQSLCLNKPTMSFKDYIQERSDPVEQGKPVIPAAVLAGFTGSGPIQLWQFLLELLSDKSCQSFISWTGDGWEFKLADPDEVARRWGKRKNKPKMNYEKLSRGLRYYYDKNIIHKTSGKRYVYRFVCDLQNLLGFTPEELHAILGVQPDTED
The conditions noted are these: protein: recombinant; tags: N-terminal GST; dsDNA, one strand shown. Summed up: as §1

The target in the next test is T9, SPDEF (Homo sapiens, UniProt O95238 1-335).
T9 sequence: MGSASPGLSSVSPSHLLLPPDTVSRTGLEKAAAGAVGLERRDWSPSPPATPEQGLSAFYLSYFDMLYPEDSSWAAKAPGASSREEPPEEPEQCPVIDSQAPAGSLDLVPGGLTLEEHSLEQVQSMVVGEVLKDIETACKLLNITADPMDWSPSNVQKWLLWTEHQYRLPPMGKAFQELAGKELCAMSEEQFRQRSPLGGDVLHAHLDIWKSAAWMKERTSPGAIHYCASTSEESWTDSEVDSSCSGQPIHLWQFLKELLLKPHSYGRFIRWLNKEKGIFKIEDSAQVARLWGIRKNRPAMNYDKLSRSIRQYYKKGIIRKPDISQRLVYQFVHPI
The conditions noted are these: protein: recombinant; tags: N-terminal GST; dsDNA, one strand shown. A digest of the protocol: as §1

The target of another test is T10, ETV7 (Homo sapiens, UniProt Q9Y603 1-341).
T10 sequence: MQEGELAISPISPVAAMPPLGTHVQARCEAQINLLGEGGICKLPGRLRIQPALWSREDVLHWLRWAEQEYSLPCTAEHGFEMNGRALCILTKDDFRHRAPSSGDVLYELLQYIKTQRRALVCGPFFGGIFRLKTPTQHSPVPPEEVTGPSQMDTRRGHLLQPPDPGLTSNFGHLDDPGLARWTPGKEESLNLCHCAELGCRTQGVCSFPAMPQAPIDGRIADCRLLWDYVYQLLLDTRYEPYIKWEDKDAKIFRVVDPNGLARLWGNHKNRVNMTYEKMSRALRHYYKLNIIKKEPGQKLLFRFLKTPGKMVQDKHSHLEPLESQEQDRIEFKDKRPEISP
The following applies: protein: recombinant; tags: N-terminal GST; dsDNA, one strand shown. A digest of the protocol: as §1

The target in another test is T11, ELF5 (Homo sapiens, UniProt Q9UKW6-2 1-255).
T11 sequence: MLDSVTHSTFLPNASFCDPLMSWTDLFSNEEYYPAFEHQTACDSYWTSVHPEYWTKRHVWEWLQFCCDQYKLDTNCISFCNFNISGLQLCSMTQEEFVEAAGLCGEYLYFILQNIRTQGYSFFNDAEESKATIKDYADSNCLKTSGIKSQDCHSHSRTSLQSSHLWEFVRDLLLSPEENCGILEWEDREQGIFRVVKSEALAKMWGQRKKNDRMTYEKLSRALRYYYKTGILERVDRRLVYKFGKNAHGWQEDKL
The conditions noted are these: protein: recombinant; tags: N-terminal GST; dsDNA, one strand shown. A digest of the protocol:
as §1

The next test addresses T12, ETV3 (Homo sapiens, UniProt P41162-2 1-143).
T12 sequence: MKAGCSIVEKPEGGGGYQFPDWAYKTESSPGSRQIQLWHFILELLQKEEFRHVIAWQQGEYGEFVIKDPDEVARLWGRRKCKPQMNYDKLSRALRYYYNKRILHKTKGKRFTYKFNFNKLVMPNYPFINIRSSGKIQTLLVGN
The following applies: protein: recombinant; tags: N-terminal GST; dsDNA, one strand shown. A digest of the protocol: as §1

The target in a further test is ETV6 (Homo sapiens, UniProt P41212 1-452). The following applies: protein: recombinant; tags: N-terminal GST; dsDNA, one strand shown. A digest of the protocol: as §1
Sequence of ETV6 (P41212 whole entry): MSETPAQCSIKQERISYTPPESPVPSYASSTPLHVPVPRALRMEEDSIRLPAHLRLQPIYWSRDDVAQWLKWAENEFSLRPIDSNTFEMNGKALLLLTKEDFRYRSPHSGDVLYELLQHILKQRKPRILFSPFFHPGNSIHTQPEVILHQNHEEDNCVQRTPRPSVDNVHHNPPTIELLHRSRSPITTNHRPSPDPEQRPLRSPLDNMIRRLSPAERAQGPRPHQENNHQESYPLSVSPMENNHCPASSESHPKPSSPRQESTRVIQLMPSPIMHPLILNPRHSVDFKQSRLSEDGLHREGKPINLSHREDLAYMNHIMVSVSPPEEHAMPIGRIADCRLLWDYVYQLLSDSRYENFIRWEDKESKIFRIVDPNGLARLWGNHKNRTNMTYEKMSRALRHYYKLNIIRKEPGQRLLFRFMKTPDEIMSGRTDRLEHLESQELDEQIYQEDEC

Sequence of HSF1 (Q00613 whole entry): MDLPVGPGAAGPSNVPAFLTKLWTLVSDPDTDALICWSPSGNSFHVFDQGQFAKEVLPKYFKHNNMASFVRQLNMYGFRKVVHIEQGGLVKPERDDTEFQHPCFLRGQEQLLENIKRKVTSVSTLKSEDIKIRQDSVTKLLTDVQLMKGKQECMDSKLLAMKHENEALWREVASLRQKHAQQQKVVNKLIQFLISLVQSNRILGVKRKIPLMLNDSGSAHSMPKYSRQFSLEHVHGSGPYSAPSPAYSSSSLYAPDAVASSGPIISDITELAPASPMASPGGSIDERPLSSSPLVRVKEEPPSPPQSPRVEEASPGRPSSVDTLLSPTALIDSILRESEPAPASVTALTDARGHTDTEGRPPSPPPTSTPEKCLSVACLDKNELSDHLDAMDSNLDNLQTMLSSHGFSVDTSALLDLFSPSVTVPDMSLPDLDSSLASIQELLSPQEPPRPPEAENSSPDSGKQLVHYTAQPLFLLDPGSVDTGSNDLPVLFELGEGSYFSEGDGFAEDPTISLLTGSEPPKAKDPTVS
Sequence of CRX (O43186 whole entry): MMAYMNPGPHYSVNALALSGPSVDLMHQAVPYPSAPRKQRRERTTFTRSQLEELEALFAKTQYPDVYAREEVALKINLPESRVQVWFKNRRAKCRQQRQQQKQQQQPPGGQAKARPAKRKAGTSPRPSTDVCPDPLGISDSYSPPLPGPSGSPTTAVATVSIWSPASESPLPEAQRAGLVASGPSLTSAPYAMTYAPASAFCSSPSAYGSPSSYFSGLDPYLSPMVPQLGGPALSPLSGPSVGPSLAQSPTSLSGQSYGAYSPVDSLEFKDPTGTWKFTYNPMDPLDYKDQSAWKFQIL
Sequence of ELF4 (Q99607 whole entry): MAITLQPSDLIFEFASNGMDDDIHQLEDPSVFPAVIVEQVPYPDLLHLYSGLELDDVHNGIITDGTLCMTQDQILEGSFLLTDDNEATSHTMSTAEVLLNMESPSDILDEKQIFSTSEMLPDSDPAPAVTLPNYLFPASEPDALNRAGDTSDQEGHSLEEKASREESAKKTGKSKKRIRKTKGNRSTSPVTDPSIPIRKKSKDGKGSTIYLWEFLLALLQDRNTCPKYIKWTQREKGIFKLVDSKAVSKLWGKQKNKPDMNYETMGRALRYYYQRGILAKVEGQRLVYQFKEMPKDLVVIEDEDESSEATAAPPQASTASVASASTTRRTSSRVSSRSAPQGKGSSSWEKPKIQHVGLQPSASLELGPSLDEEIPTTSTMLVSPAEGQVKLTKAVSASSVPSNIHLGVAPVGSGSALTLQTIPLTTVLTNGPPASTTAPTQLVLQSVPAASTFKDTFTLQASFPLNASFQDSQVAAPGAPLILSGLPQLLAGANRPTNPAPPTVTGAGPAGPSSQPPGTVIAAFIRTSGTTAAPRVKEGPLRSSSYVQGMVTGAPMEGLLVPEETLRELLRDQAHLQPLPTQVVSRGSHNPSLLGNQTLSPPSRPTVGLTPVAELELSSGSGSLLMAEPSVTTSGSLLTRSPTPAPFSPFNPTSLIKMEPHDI
Sequence of ETV5 (P41161 whole entry): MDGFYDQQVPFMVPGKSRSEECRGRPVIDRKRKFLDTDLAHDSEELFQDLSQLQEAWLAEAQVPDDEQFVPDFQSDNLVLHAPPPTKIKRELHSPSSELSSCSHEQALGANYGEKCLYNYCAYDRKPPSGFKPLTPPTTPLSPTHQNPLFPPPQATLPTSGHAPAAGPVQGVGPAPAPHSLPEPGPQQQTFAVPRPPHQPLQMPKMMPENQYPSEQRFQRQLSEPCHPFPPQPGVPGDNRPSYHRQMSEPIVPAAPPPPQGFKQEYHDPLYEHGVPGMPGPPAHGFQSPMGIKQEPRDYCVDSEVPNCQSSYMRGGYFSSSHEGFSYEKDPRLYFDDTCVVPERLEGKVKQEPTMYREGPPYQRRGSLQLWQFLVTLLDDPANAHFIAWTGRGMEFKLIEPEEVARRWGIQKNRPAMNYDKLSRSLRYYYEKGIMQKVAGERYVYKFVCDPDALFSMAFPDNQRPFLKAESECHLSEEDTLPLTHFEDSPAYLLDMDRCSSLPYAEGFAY
Sequence of ETV1 (P50549 whole entry): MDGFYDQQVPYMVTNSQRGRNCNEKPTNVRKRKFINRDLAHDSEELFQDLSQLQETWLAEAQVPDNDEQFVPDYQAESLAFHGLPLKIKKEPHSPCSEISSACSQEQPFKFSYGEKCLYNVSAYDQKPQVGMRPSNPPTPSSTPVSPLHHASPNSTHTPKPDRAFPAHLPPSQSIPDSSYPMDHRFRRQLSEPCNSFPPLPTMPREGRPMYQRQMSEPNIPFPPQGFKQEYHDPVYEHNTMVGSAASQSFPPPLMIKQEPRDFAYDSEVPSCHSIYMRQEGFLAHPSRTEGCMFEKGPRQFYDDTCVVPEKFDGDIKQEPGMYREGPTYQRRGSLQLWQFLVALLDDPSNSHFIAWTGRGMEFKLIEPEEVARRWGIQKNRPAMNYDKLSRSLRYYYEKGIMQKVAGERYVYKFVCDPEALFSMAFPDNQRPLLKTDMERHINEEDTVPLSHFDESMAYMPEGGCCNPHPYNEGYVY

As for CTTGCC, the binding signal was 1.29 fold enrichment (6-mer frequency, TF over GST control) with FEV; 1.17 fold enrichment (6-mer frequency, TF over GST control) with ETV5; 1.1 fold enrichment (6-mer frequency, TF over GST control) with HSF1; 1.66 fold enrichment (6-mer frequency, TF over GST control) with SPIC; 1.26 fold enrichment (6-mer frequency, TF over GST control) with ELF4; 1.17 fold enrichment (6-mer frequency, TF over GST control) with ELK4. Further, the binding signal with ETV2 was 1.24 fold enrichment (6-mer frequency, TF over GST control); with ELF3, 1.43 fold enrichment (6-mer frequency, TF over GST control); in the test with CRX it was 1.1 fold enrichment (6-mer frequency, TF over GST control); in the test with ETV1 it was 1.25 fold enrichment (6-mer frequency, TF over GST control); in the test with ERF, 1.33 fold enrichment (6-mer frequency, TF over GST control); in the test with ETV3L, 1.31 fold enrichment (6-mer frequency, TF over GST control). Further, the binding signal with ETS2 was 1.3 fold enrichment (6-mer frequency, TF over GST control); with SPDEF, 1.44 fold enrichment (6-mer frequency, TF over GST control); in the test with ETV7, 1.54 fold enrichment (6-mer frequency, TF over GST control); with ELF5 it was 1.29 fold enrichment (6-mer frequency, TF over GST control); in the test with ETV3, 1.33 fold enrichment (6-mer frequency, TF over GST control); with ETV6, 1.08 fold enrichment (6-mer frequency, TF over GST control).
